# Assay results published in the supplement of paper PMC4466140.
# B1: unnamed (peptide)
# chain: ILARAILTIPRVLDK
# B2: unnamed (peptide)
# chain: FFRRSELYLPNSSKA
# Experiments:
# Assay in all cases: SPOT peptide array binding signal intensity (averaged, normalized) (arbitrary units (background-subtracted, floor 0; scale differs between SH3 domains)); higher = stronger binding of the SH3 domain to the peptide
# AgAbp1 = biological target: AgAbp1
# Procedure, shortened: (§1)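 E. coli BL21(DE3) was used to express GST-fused SH3 domains from four yeast species, which were then purified on glutathione Sepharose. These were incubated at 10 μg/ml in TBS-based blocking buffer overnight at 4°C on cellulose membranes carrying synthetic 15-mer peptides, in which cysteines were replaced by serines. Binding signal is the replicate average of normalized, background-subtracted spot intensity, in arbitrary units that differ between domains.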
# AgBbc1 = biological target: AgBbc1
# Procedure, shortened: as §1
# AgBem1-D1 = biological target: AgBem1-D1
# Procedure, shortened: as §1
# AgBzz1-D1 = biological target: AgBzz1-D1
# Procedure, shortened: as §1
# AgBzz1-D2 = biological target: AgBzz1-D2
# Procedure, shortened: as §1
# AgCyk3 = biological target: AgCyk3
# Procedure, shortened: as §1
# AgFus1 = biological target: AgFus1
# Procedure, shortened: as §1
# AgHof1 = biological target: AgHof1
# Procedure, shortened: as §1
# AgHse1 = biological target: AgHse1
# Procedure, shortened: as §1
# AgLsb1 = biological target: AgLsb1
# Procedure, shortened: as §1
# AgLsb4 = biological target: AgLsb4
# Procedure, shortened: as §1
# AgMyo5 = biological target: AgMyo5
# Procedure, shortened: as §1
# AgNbp2 = biological target: AgNbp2
# Procedure, shortened: as §1
# AgRvs167 = biological target: AgRvs167
# Procedure, shortened: as §1
# AgSho1 = biological target: AgSho1
# Procedure, shortened: as §1
# AgSla1-D1-D2 = biological target: AgSla1-D1-D2
# Procedure, shortened: as §1
# AgSla1-D3 = biological target: AgSla1-D3
# Procedure, shortened: as §1
# CaAbp1-D1 = biological target: CaAbp1-D1
# Procedure, shortened: as §1
# CaAbp1-D2 = biological target: CaAbp1-D2
# Procedure, shortened: as §1
# CaBbc1 = biological target: CaBbc1
# Procedure, shortened: as §1
# CaBem1-D1 = biological target: CaBem1-D1
# Procedure, shortened: as §1
# CaBzz1-D1 = biological target: CaBzz1-D1
# Procedure, shortened: as §1
# CaBzz1-D2 = biological target: CaBzz1-D2
# Procedure, shortened: as §1
# CaCyk3 = biological target: CaCyk3
# Procedure, shortened: as §1
# CaFus1 = biological target: CaFus1
# Procedure, shortened: as §1
# CaHof1 = biological target: CaHof1
# Procedure, shortened: as §1
# CaHse1 = biological target: CaHse1
# Procedure, shortened: as §1
# CaLsb1 = biological target: CaLsb1
# Procedure, shortened: as §1
# CaLsb4 = biological target: CaLsb4
# Procedure, shortened: as §1
# CaMyo5 = biological target: CaMyo5
# Procedure, shortened: as §1
# CaNbp2 = biological target: CaNbp2
# Procedure, shortened: as §1
# CaRvs167 = biological target: CaRvs167
# Procedure, shortened: as §1
# CaRvs167-3 = biological target: CaRvs167-3
# Procedure, shortened: as §1
# CaSho1 = biological target: CaSho1
# Procedure, shortened: as §1
# CaSla1-D1-D2 = biological target: CaSla1-D1-D2
# Procedure, shortened: as §1
# CaSla1-D3 = biological target: CaSla1-D3
# Procedure, shortened: as §1
# ScAbp1 = biological target: ScAbp1
# Procedure, shortened: as §1
# ScBbc1 = biological target: ScBbc1
# Procedure, shortened: as §1
# ScBem1-D1 = biological target: ScBem1-D1
# Procedure, shortened: as §1
# ScBzz1-D1 = biological target: ScBzz1-D1
# Procedure, shortened: as §1
# ScBzz1-D2 = biological target: ScBzz1-D2
# Procedure, shortened: as §1
# ScCyk3 = biological target: ScCyk3
# Procedure, shortened: as §1
# ScFus1 = biological target: ScFus1
# Procedure, shortened: as §1
# ScHof1 = biological target: ScHof1
# Procedure, shortened: as §1
# ScHse1 = biological target: ScHse1
# Procedure, shortened: as §1
# ScLsb1 = biological target: ScLsb1
# Procedure, shortened: as §1
# ScLsb2 = biological target: ScLsb2
# Procedure, shortened: as §1
# ScLsb3 = biological target: ScLsb3
# Procedure, shortened: as §1
# ScLsb4 = biological target: ScLsb4
# Procedure, shortened: as §1
# ScMyo3 = biological target: ScMyo3
# Procedure, shortened: as §1
# ScMyo5 = biological target: ScMyo5
# Procedure, shortened: as §1
# ScNbp2 = biological target: ScNbp2
# Procedure, shortened: as §1
# ScPex13 = biological target: ScPex13
# Procedure, shortened: as §1
# ScRvs167 = biological target: ScRvs167
# Procedure, shortened: as §1
# ScSho1 = biological target: ScSho1
# Procedure, shortened: as §1
# ScSla1-D1-D2 = biological target: ScSla1-D1-D2
# Procedure, shortened: as §1
# ScSla1-D3 = biological target: ScSla1-D3
# Procedure, shortened: as §1
# SpAbp1-D1 = biological target: SpAbp1-D1
# Procedure, shortened: as §1
# SpBbc1 = biological target: SpBbc1
# Procedure, shortened: as §1
# SpBzz1-D1 = biological target: SpBzz1-D1
# Procedure, shortened: as §1
# SpBzz1-D2 = biological target: SpBzz1-D2
# Procedure, shortened: as §1
# SpCyk3 = biological target: SpCyk3
# Procedure, shortened: as §1
# SpHof1 = biological target: SpHof1
# Procedure, shortened: as §1
# SpHof1-2 = biological target: SpHof1-2
# Procedure, shortened: as §1
# SpHof1-3 = biological target: SpHof1-3
# Procedure, shortened: as §1
# SpHse1 = biological target: SpHse1
# Procedure, shortened: as §1
# SpLsb1 = biological target: SpLsb1
# Procedure, shortened: as §1
# SpLsb4 = biological target: SpLsb4
# Procedure, shortened: as §1
# SpMyo1 = biological target: SpMyo1
# Procedure, shortened: as §1
# SpNbp2 = biological target: SpNbp2
# Procedure, shortened: as §1
# SpPex13 = biological target: SpPex13
# Procedure, shortened: as §1
# SpRvs167 = biological target: SpRvs167
# Procedure, shortened: as §1
# SpSla1-D1-D2 = biological target: SpSla1-D1-D2
# Procedure, shortened: as §1
# SpSla1-D3 = biological target: SpSla1-D3
# Procedure, shortened: as §1
binder,measurement,setting,value
B1,SPOT peptide array binding signal intensity,AgAbp1,2
same,SPOT peptide array binding signal intensity,AgBbc1,50
same,SPOT peptide array binding signal intensity,AgBem1-D1,162
same,SPOT peptide array binding signal intensity,AgBzz1-D1,107
same,SPOT peptide array binding signal intensity,AgBzz1-D2,121
same,SPOT peptide array binding signal intensity,AgCyk3,11
same,SPOT peptide array binding signal intensity,AgFus1,1100
same,SPOT peptide array binding signal intensity,AgHof1,34.5
same,SPOT peptide array binding signal intensity,AgHse1,500
same,SPOT peptide array binding signal intensity,AgLsb1,1.5
same,SPOT peptide array binding signal intensity,AgLsb4,1390
same,SPOT peptide array binding signal intensity,AgMyo5,1
same,SPOT peptide array binding signal intensity,AgNbp2,279
same,SPOT peptide array binding signal intensity,AgRvs167,12
same,SPOT peptide array binding signal intensity,AgSho1,516
same,SPOT peptide array binding signal intensity,AgSla1-D1-D2,58
same,SPOT peptide array binding signal intensity,AgSla1-D3,12
same,SPOT peptide array binding signal intensity,CaAbp1-D1,30
same,SPOT peptide array binding signal intensity,CaAbp1-D2,20
same,SPOT peptide array binding signal intensity,CaBbc1,68.5
same,SPOT peptide array binding signal intensity,CaBem1-D1,33.5
same,SPOT peptide array binding signal intensity,CaBzz1-D1,625
same,SPOT peptide array binding signal intensity,CaBzz1-D2,247
same,SPOT peptide array binding signal intensity,CaCyk3,35
same,SPOT peptide array binding signal intensity,CaFus1,1530
same,SPOT peptide array binding signal intensity,CaHof1,2.25
same,SPOT peptide array binding signal intensity,CaHse1,130
same,SPOT peptide array binding signal intensity,CaLsb1,2.25
same,SPOT peptide array binding signal intensity,CaLsb4,62.5
same,SPOT peptide array binding signal intensity,CaMyo5,12.5
B2,SPOT peptide array binding signal intensity,AgAbp1,2
same,SPOT peptide array binding signal intensity,AgBbc1,3.75
same,SPOT peptide array binding signal intensity,AgBem1-D1,31.5
same,SPOT peptide array binding signal intensity,AgBzz1-D1,26.5
same,SPOT peptide array binding signal intensity,AgBzz1-D2,22.5
same,SPOT peptide array binding signal intensity,AgCyk3,≤ 0
same,SPOT peptide array binding signal intensity,AgFus1,162
same,SPOT peptide array binding signal intensity,AgHof1,25
same,SPOT peptide array binding signal intensity,AgHse1,1000
same,SPOT peptide array binding signal intensity,AgLsb1,1.75
same,SPOT peptide array binding signal intensity,AgLsb4,47.5
same,SPOT peptide array binding signal intensity,AgMyo5,7.25
same,SPOT peptide array binding signal intensity,AgNbp2,11
same,SPOT peptide array binding signal intensity,AgRvs167,1.67
same,SPOT peptide array binding signal intensity,AgSho1,25
same,SPOT peptide array binding signal intensity,AgSla1-D1-D2,122
same,SPOT peptide array binding signal intensity,AgSla1-D3,5.5
same,SPOT peptide array binding signal intensity,CaAbp1-D1,70
same,SPOT peptide array binding signal intensity,CaAbp1-D2,51.5
same,SPOT peptide array binding signal intensity,CaBbc1,0.25
same,SPOT peptide array binding signal intensity,CaBem1-D1,9
same,SPOT peptide array binding signal intensity,CaBzz1-D1,95
same,SPOT peptide array binding signal intensity,CaBzz1-D2,32.2
same,SPOT peptide array binding signal intensity,CaCyk3,≤ 0
same,SPOT peptide array binding signal intensity,CaFus1,624
same,SPOT peptide array binding signal intensity,CaHof1,≤ 0
same,SPOT peptide array binding signal intensity,CaHse1,3
same,SPOT peptide array binding signal intensity,CaLsb1,0.5
same,SPOT peptide array binding signal intensity,CaLsb4,13
same,SPOT peptide array binding signal intensity,CaMyo5,14.2
same,SPOT peptide array binding signal intensity,CaNbp2,89
same,SPOT peptide array binding signal intensity,CaRvs167,4.5
same,SPOT peptide array binding signal intensity,CaRvs167-3,16.2
same,SPOT peptide array binding signal intensity,CaSho1,318
same,SPOT peptide array binding signal intensity,CaSla1-D1-D2,≤ 0
same,SPOT peptide array binding signal intensity,CaSla1-D3,≤ 0
same,SPOT peptide array binding signal intensity,ScAbp1,47
same,SPOT peptide array binding signal intensity,ScBbc1,≤ 0
same,SPOT peptide array binding signal intensity,ScBem1-D1,18
same,SPOT peptide array binding signal intensity,ScBzz1-D1,11
same,SPOT peptide array binding signal intensity,ScBzz1-D2,20
same,SPOT peptide array binding signal intensity,ScCyk3,24
same,SPOT peptide array binding signal intensity,ScFus1,206
same,SPOT peptide array binding signal intensity,ScHof1,1
same,SPOT peptide array binding signal intensity,ScHse1,1290
same,SPOT peptide array binding signal intensity,ScLsb1,6.25
same,SPOT peptide array binding signal intensity,ScLsb2,2
same,SPOT peptide array binding signal intensity,ScLsb3,34.5
same,SPOT peptide array binding signal intensity,ScLsb4,8
same,SPOT peptide array binding signal intensity,ScMyo3,3.5
same,SPOT peptide array binding signal intensity,ScMyo5,8.5
same,SPOT peptide array binding signal intensity,ScNbp2,42.5
same,SPOT peptide array binding signal intensity,ScPex13,≤ 0
same,SPOT peptide array binding signal intensity,ScRvs167,3.17
same,SPOT peptide array binding signal intensity,ScSho1,201
same,SPOT peptide array binding signal intensity,ScSla1-D1-D2,12
same,SPOT peptide array binding signal intensity,ScSla1-D3,0.5
same,SPOT peptide array binding signal intensity,SpAbp1-D1,45
same,SPOT peptide array binding signal intensity,SpBbc1,≤ 0
same,SPOT peptide array binding signal intensity,SpBzz1-D1,111
same,SPOT peptide array binding signal intensity,SpBzz1-D2,≤ 0
same,SPOT peptide array binding signal intensity,SpCyk3,≤ 0
same,SPOT peptide array binding signal intensity,SpHof1,65.2
same,SPOT peptide array binding signal intensity,SpHof1-2,6.75
same,SPOT peptide array binding signal intensity,SpHof1-3,455
same,SPOT peptide array binding signal intensity,SpHse1,552
same,SPOT peptide array binding signal intensity,SpLsb1,0.75
same,SPOT peptide array binding signal intensity,SpLsb4,7
same,SPOT peptide array binding signal intensity,SpMyo1,9
same,SPOT peptide array binding signal intensity,SpNbp2,3
same,SPOT peptide array binding signal intensity,SpPex13,10
same,SPOT peptide array binding signal intensity,SpRvs167,6.67
same,SPOT peptide array binding signal intensity,SpSla1-D1-D2,≤ 0
same,SPOT peptide array binding signal intensity,SpSla1-D3,35
